PNC inhibitor = High Content Assay for Compounds that inhibit the Assembly of the Perinucleolar Compartment. activity change (PNC), negative = inhibition, % at 10 µM. PC3M PTB-GFP, PNC prevalence imaging, 16 h; hits give low values. actives 3.1% (n = 140,000). AID 2417, 2010;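 active = readout at or below -70, meaning at least 70% loss of cells showing the perinucleolar compartment, a nuclear body marking cancer cells; inconclusive = readout between -30 and a set limit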;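 also: plate controls were DMSO wells for no effect and camptothecin positive control wells for full effect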
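PC3M cells stably expressing PTB-GFP, 750–1000 cells/well, treated 16 h at 37 °C with compound (23 nl of library stock), in duplicate. After paraformaldehyde fixation and Hoechst stain, imaged at 20x; PNC prevalence scored by image analysis.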
HTT aggregate = qHTS Multiplex Assay to Identify Dual Action Probes in a Cell Model of Huntington: Aggregate Formation (GFP) | PC12 HttQ103-GFP aggregates, Acumen cytometry, 40 h | Potency, µM (series often up to 46.1 µM), for inactives: at the top dose activity change, negative = inhibition, hits mostly inhibitors | actives 1.1% (n = 220,000) | AID 1688, 2009; active = well fitted curve in the direction sought with a large enough effect; inconclusive = small, poorly fitted or top-dose-only effect, or another doubt; inactive = no such curve, though single readings can be large; an effect the other way counts as inactive or inconclusive; also: potency is read from the fitted curve at half-maximal effect; % is scaled to controls: 0 for no effect and ±100 for the full control effect; nearly all actives have a fitted effect of over 60% in size
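Aggregate formation scored by laser-scanning cytometer (488 excitation, 500–530 emission) in lysed PC12 cells expressing Q103-GFP after 100 nM tebufenozide induction; library tested in dose series, with ATPLite reagent added in the multiplex.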
RGS12 GoLoco inh = qHTS Assay for Inhibitors of RGS12 GoLoco Motif Activity (Red Fluorophore). Guanine nucleotide-binding protein G(i) subunit alpha-1 (Homo sapiens), P63096. Gai1:RGS12 GoLoco peptide FP, rhodamine, 10 min. Potency, µM (top dose mostly 61.6 µM), inactives show at the highest dose activity, negative = inhibition, most hits filed as inhibitors. actives 0.44% (n = 230,000). AID 880, 2007; active = well fitted inhibition curve with a large enough effect, not every such curve was filed as active; inactive = no such curve, though single readings can be large or run the other way; also: potency is read from the fitted curve at half-maximal effect; % is scaled to controls: 0 for no effect and ±100 for the full control effect; nearly all actives have a fitted effect of over 30% in size
HPGD block = qHTS Assay for Inhibitors of HPGD (15-Hydroxyprostaglandin Dehydrogenase) | actives 4.3% (n = 150,000) | 15-hydroxyprostaglandin dehydrogenase [NAD(+)] (Homo sapiens), P15428 | purified HPGD, NADH fluorescence kinetic, PGE2 substrate | Potency, µM, without a hit: top-dose activity change, negative = inhibition, actives largely listed as inhibitors; also: potency is read from the fitted curve at half-maximal effect; % is scaled to controls: 0 for no effect and ±100 for the full control effect
Target sequence (P15428 whole entry, looked up): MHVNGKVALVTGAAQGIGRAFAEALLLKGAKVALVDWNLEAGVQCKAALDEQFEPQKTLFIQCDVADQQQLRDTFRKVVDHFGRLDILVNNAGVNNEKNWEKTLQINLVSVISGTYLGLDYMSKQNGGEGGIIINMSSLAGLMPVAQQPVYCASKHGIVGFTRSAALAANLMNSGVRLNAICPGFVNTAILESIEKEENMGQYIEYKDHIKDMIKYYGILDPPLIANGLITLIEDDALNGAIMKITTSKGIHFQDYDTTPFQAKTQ
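20 nM HPGD preincubated 15 min at room temperature with compound in 50 mM Tris-HCl pH 8, 0.01% Tween 20. Started with 1 mM NAD+ and 30 uM prostaglandin E2; NADH fluorescence (360/450 nm) read 5 times over 30-s intervals, last minus first.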
ALDH1A1 inh = qHTS Assay for Inhibitors of Aldehyde Dehydrogenase 1 (ALDH1A1) | Aldehyde dehydrogenase 1A1 (Homo sapiens), P00352 | Purified ALDH1A1, NADH fluorescence, propionaldehyde substrate | Potency, µM (highest dose often 75.3 µM), for the others: at the top dose activity, negative = inhibition, most hits filed as inhibitors | actives 7.3% (n = 220,000);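 also: potency is read from the fitted curve at half-maximal effect; plate controls were no enzyme wells and a reference inhibitor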
Target sequence (P00352 whole entry, looked up): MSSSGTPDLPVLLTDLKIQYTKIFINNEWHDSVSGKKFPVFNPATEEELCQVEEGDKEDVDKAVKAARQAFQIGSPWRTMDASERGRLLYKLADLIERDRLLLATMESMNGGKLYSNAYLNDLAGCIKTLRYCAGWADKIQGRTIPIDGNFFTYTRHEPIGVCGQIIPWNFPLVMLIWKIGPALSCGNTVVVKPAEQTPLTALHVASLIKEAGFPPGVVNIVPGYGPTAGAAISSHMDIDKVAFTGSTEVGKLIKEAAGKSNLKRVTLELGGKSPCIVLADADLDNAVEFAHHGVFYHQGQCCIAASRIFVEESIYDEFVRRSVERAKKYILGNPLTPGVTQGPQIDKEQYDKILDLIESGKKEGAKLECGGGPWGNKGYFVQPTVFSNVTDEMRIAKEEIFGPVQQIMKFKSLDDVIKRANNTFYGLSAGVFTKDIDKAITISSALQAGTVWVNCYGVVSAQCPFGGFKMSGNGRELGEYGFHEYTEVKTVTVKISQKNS
HTT ATP protect = qHTS Multiplex Assay to Identify Dual Action Probes in a Cell Model of Huntington: Cytoprotection (ATP). PC12 HTT-Q103 induced, cytoprotection, ATP luminescence, 40 h. Potency, µM (highest dose often 56.4 µM), for the others: cytoprotection (ATP increase), usual class: activators. actives 0.14% (n = 230,000); active = well fitted curve in the direction sought with a large enough effect; inconclusive = small, poorly fitted or top-dose-only effect, or another doubt; inactive = no such curve, though single readings can be large; an effect the other way counts as inactive or inconclusive; also: potency is read from the fitted curve at half-maximal effect; % of control where 0% means no effect; nearly all actives have a fitted effect of over 45% in size
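PC12 cells with ecdysone-inducible HTT exon 1 Q103-GFP, induced with 100 nM tebufenozide and co-treated with library compounds in a dose series (1536-well, 1500 cells/well). Cytoprotection read as ATP content by ATPlite luminescence.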
* hit, by the source's call; ? = inconclusive; · = no result shown; [ ] = another dose, or the depositor's remark. Hits are enriched below; roughly 11% of the tested compounds scored in any of these assays. Unless noted, calls follow the shape of the dose curve; as a rule, active = well fitted inhibition curve with a large enough effect (not every such curve was filed as active); inconclusive = small, poorly fitted or top-dose-only effect, or another doubt; inactive = no such curve, though single readings can be large or run the other way.

SMILES	PNC inhibitor	HTT aggregate	RGS12 GoLoco inh	HPGD block	ALDH1A1 inh	HTT ATP protect
Cc1ccc(-n2nnnc2SCC(=O)N2CCc3ccccc3C2)cc1	-100.0*	-25.3%	-2.1%	-16.2%	?	9.8%[10 µM]
CN(C)c1ccc(C(CN)c2c[nH]c3ccccc23)cc1 (stereo not given)	·	-19.7%	20.8%	·	15.8µM*	-40.8%
COc1ccccc1NC(CC(=O)c1ccccc1)C(=O)OCC(=O)c1ccc(C)c(C)c1 (stereo not given)	?	-4.4%	-2.3%	-17.1%	7.08µM*	-3.8%[10 µM]
NCCCC(N)CC(=O)NCC1NC(=O)C(CO)NC(=O)C(N)CNC(=O)C(C2CCN=C(N)N2)NC(=O)/C(=C\NC(N)=O)NC1=O (stereo not given)	·	·	4.0%	0.6%	1.2%	-78.7%
COc1cnc(-c2ccccn2)nc1Sc1ccccc1	·	-17.8%	13.0%	·	10µM*	-59.1%
Cc1ccc2cccnc2c1NC(=S)NC(=O)c1ccccc1	-29.6	-2.4%	-1.4%	-19.6%	28.2µM*	-7.4%[10 µM]
COc1ccccc1N1CCN(CCCC(=O)c2ccc(F)cc2)CC1	20.4	-9.1%	4.7%	0.3%	24.7%	-6.8%
Cc1cc(O)cc2c1O[C@](C)(CCC[C@H](C)CCC[C@H](C)CCCC(C)C)CC2	·	6.4%	13.8%	·	·	-69.1%
CC(=O)N1c2ccccc2C(=O)C1N1CCCCC1 (stereo not given)	?	3.6%	-24.4%	-16.7%	28.2µM*	7.2%[10 µM]
CCCCn1c(SCC(=O)N2CCOCC2)nnc1-c1ccoc1C	-100.0*	-3.1%	5.1%	-5.4%	-5.3%	-9.2%[10 µM]
COc1ccccc1CNc1cc(-c2c(C)noc2C)ncn1	·	·	4.2%	·	8.0%	-10.0%
O=C(CC(c1ccccc1)c1ccco1)N1CCCCC1 (stereo not given)	·	-10.5%	10.2%	·	-5.2%	13.3%
O=C(CSc1c[nH]c2ccccc12)NCC1CCCO1 (stereo not given)	?	1.3%	-5.7%	3.98µM*	-4.8%	-11.0%[10 µM]
Cc1ccc(OCc2nnc(SCC(=O)N3CCOCC3)n2C)cc1	-106.5*	4.5%	7.7%	-14.5%	-1.4%	12.6µM*
O=C(C[n+]1ccccc1)c1ccc(NC(=O)c2ccccc2)cc1	·	10.9%[9.22 µM]	8.0%	·	1.6%	16.4%[10 µM]
Cc1onc(-c2ccccc2)c1C(=O)NC(=S)NNC(=O)c1ccncc1	-14.2	?	194.8%	-21.5%	17.8µM*	·
Cc1nc2ccccn2c1C(=O)NC1CCCc2ccccc21 (stereo not given)	·	1.7%[9.22 µM]	11.3%	·	4.9%	27.8%[10 µM]
O=C(O)c1ccc(CSc2nc(-c3ccc(Cl)cc3)cc(C(F)(F)F)n2)cc1	18.4	9.1%	-11.2%	12.6µM*	2.0%	-7.2%
O=C(Nc1nc2nccc(-c3ccccc3)n2n1)C(Cl)(Cl)Cl	86.4	?	-8.8%	-15.0%	?	19.8%[10 µM]
CN(Cc1cc(Br)cc(Br)c1N)C1CCCCC1	·	?	4.9%	-10.1%	1.6%	-60.2%
O=C(CSc1nnc(-c2ccccc2)o1)c1nnc(-c2ccccc2)o1	?	12.0%	71.7%	?	?	14.4%[4.97 µM]
COC(=O)[C@@]1(Cc2ccc(F)cc2)[C@H]2c3cc(C(=O)N(C)C)n(CCCNc4ccc(C(F)(F)F)cc4Cl)c3C[C@H]2CN1C(=O)c1ccccc1	·	·	7.7%	-7.5%	-7.8%	19.2%
COc1ccc(C(=O)n2cc(C(=O)c3cc(C)ccc3O)cn2)cc1	?	31.6µM*	2.0%	-11.7%	0.398µM*	3.1%[10 µM]
CCOC(=O)c1sc(NC(=O)CSc2nc(C)cc(-c3ccccc3)n2)c(C#N)c1C	-11.7	10.9%	3.8%	7.08µM*	3.16µM*	13.2%[10 µM]
N#Cc1c(/N=C/c2cccs2)sc2c1CCC2	35.5	-3.1%	-4.4%	20µM*	?	-19.6%
SMILES	PNC inhibitor	HTT aggregate	RGS12 GoLoco inh	HPGD block	ALDH1A1 inh	HTT ATP protect
CCc1ccc2c(c1)N(C[C@H](C)CN(C)C)c1ccccc1S2	·	-39.1%	1.2%[14.2 µM]	-16.1%	2.5%[13.5 µM]	-74.8%
O=C(CCN1C(=O)CSC1=O)Nc1ccc(Br)cc1	-100.0*	-3.1%	5.5%	-10.2%	8.3%	-1.2%[10 µM]
Cc1cc2nc(CSc3ccc(Cl)cc3)cc(=O)n2[nH]1	·	0.3%[9.22 µM]	6.2%	·	-0.2%	-79.0%
O=C1C=CC(=O)N1CCNc1ncc(C(F)(F)F)cc1Cl	·	?	0.2%	·	0.631µM*	-7.4%[10 µM]
Cc1cc(C)nc(N2CCCC(C(=O)Nc3nnc(C)s3)C2)n1 (stereo not given)	2.2	0.7%	·	·	-13.9%	7.3%[10 µM]
Cn1ncc([N+](=O)[O-])c1C(=O)Nc1ccn(Cc2ccccc2F)n1	4.5	7.3%	-3.5%	-2.1%	5.2%	-0.1%
C=CCc1cccc(C2NC(C(=O)O)CCC2C)c1 (stereo not given)	·	·	·	·	5.4%[13.5 µM]	8.0%[10 µM]
O=C(N/N=C/c1ccccc1O)C1(O)c2ccccc2-c2ccccc21	75.4	10µM*	10.4%	-21.7%	8.8%	31.9%[1.9 µM]
Cc1cc(C)c(S(=O)(=O)Nc2ccc(C(=O)O)c(O)c2)cc1C	·	·	·	-7.7%	?	·
Nc1nc(-c2cccc(NS(=O)(=O)c3ccccc3)c2)cs1	11.2	?	-26.8%	11.2µM*	7.94µM*	7.3%[10 µM]
O=C(CSc1ccccc1Cl)c1ccco1	-18.9	-5.0%[9.22 µM]	1.0%	-20.1%	-4.1%	-26.6%
COc1cc(OC)c(-c2nn3c(-c4ccncc4)nnc3s2)cc1OC	-135.5*	4.5%	-5.1%	-9.9%	7.6%	9.6%
O=C(N/N=C/c1cc([N+](=O)[O-])ccc1O)c1ccc2c(c1)OCCO2	29.5	14.1µM*	20.3%	-13.0%	5.0%	24.6%[10 µM]
COc1ccc(NS(=O)(=O)c2ccc(NC(=O)C3CCCO3)cc2)cc1 (stereo not given)	?	?	2.6%	-24.9%	8.8%	0.7%[10 µM]
COc1ccc(NC(=O)c2ccco2)cc1NC(=O)c1cccs1	16.7	-8.6%	6.7%	-5.4%	-10.5%	2.2%
Cc1cc(N)c2ccccc2[n+]1CCCCCCCCCC[n+]1c(C)cc(N)c2ccccc21	·	?	4.4%	-13.8%	-6.5%	-150.5%
N#CCCn1c(=O)c(-c2ccc(Cl)cc2)nc2cnc(Oc3cccc(Cl)c3)nc21	·	·	9.2%	-7.2%	?	-30.5%
Cc1cc(C)nc(SCC(=O)N2CCOCC2)n1	?	-0.7%	-4.5%	-10.6%	8.2%	-7.3%
CCN(CC)c1ccc(/C=N/NC(=O)c2ccc([N+](=O)[O-])cc2)cc1	·	11.1%	14.6%	·	28.2µM*	-2.2%
Cc1nn(Cc2ccccc2)c(C)c1NC(=O)CCCn1nc(C)c([N+](=O)[O-])c1C	-9.9	15.8%	-1.5%	-12.9%	?	-8.5%[10 µM]
NCCC(=O)N[C@H](Cc1cnc[nH]1)C(=O)O	·	·	2.5%	-7.9%	10.4%	·

Source: PubChem (National Center for Advancing Translational Sciences (NCATS))
